# Measured values as given in the supplement of paper PMC6555819.
# Columns and labels:
# Assay in all cases: PBM binding z-score (relative to random genomic background probes); higher = stronger binding; sequences stand for … in GC…GCGATTGACAGCGTAGAATGAAGG
# [1] = system: FXR:RXRa (NR concentration 270 nM, RXRa partner concentration 90 nM)
# Method in brief: (§1)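 Ligand-free nuclear receptor dimers were applied to custom Agilent 4×180K protein-binding microarrays whose double-stranded probes carried direct-repeat seeds, single-nucleotide variants, half-site ablations and random human genomic background sequences in 34-nt variable regions. Incubation lasted 1 h. Binding z-scores were computed against the random background probes from regression-normalized fluorescence.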
# [2] = system: LXRa:RXRa (NR concentration 270 nM, RXRa partner concentration 90 nM)
# Method in brief: as §1
# [3] = system: LXRa homodimer (NR concentration 270 nM)
# Method in brief: as §1
# [4] = system: LXRb:RXRa (NR concentration 270 nM, RXRa partner concentration 90 nM)
# Method in brief: as §1
# [5] = system: LXRb homodimer (NR concentration 270 nM)
# Method in brief: as §1
# [6] = system: PPARa:RXRa (NR concentration 270 nM, RXRa partner concentration 90 nM)
# Method in brief: as §1
# [7] = system: PPARg:RXRa (NR concentration 180 nM, RXRa partner concentration 90 nM)
# Method in brief: as §1
# [8] = system: PPARg:RXRa 270nM:90nM, anti-RXR (NR concentration 270 nM, RXRa partner concentration 90 nM)
# Method in brief: as §1
# [9] = system: PPARg:RXRa 30nM:10nM, anti-RXR (NR concentration 30 nM, RXRa partner concentration 10 nM)
# Method in brief: as §1
# [10] = system: PPARg:RXRa 90nM:30nM, anti-RXR (NR concentration 90 nM, RXRa partner concentration 30 nM)
# Method in brief: as §1
# [11] = system: PPARg:RXRa DBDmut IVT, anti-RXR (DBD mutation: RXRa K156A/R161A, NR concentration 270 nM, RXRa partner concentration 90 nM)
# Method in brief: as §1
# [12] = system: PPARg:RXRa IVT, anti-PPARg (NR concentration 270 nM, RXRa partner concentration 90 nM)
# Method in brief: as §1
# [13] = system: PPARg DBDmut:RXRa IVT, anti-PPARg (DBD mutation: PPARg1 K132A/R137A, NR concentration 270 nM, RXRa partner concentration 90 nM)
# Method in brief: as §1
# [14] = system: PPARg DBDmut IVT, anti-PPARg (DBD mutation: PPARg1 K132A/R137A, NR concentration 270 nM)
# Method in brief: as §1
# [15] = system: PPARg homodimer (NR concentration 180 nM)
# Method in brief: as §1
# [16] = system: PXR:RXRa (NR concentration 270 nM, RXRa partner concentration 90 nM)
# Method in brief: as §1
# [17] = system: PXR homodimer (NR concentration 270 nM)
# Method in brief: as §1
# [18] = system: RARa:RXR (NR concentration 270 nM, RXRa partner concentration 90 nM)
# Method in brief: as §1
# [19] = system: RARa homodimer (NR concentration 270 nM)
# Method in brief: as §1
# [20] = system: RARb:RXRa (NR concentration 270 nM, RXRa partner concentration 90 nM)
# Method in brief: as §1
Sequence,PBM binding z-score [1],PBM binding z-score [2],PBM binding z-score [3],PBM binding z-score [4],PBM binding z-score [5],PBM binding z-score [6],PBM binding z-score [7],PBM binding z-score [8],PBM binding z-score [9],PBM binding z-score [10],PBM binding z-score [11],PBM binding z-score [12],PBM binding z-score [13],PBM binding z-score [14],PBM binding z-score [15],PBM binding z-score [16],PBM binding z-score [17],PBM binding z-score [18],PBM binding z-score [19],PBM binding z-score [20]
GCTTACGGGTCACAGGTTATAGCATGAATAGAAT,6.03,3.91,-0.00317,3.73,0.0394,5.75,7.57,6.67,4.61,6.2,4.72,5.4,2.51,1.47,1.81,3.52,-0.0291,4.84,0.515,4.03
GCGAATGGGGCAAAGCAGGTTACCATAAGGTTGG,0.135,0.262,-0.483,0.474,-0.239,1.31,0.647,0.187,-0.478,-0.292,1.67,1.37,-0.887,-1.21,0.664,0.467,-0.414,0.571,-0.509,1.1
TCTAGCAGGCCAGAGGGTCACTCAAGAGGTACGG,0.812,1.03,-0.601,0.926,-1.51,2.39,1.43,2.72,2.09,2.57,0.944,0.645,-0.27,-1.24,0.106,1.57,-0.442,2.03,-0.734,2.09
CCGGGTAGGTTATGGGGCATTCAGGCAACGGTGA,0.235,0.484,0.0736,0.904,-0.348,1.54,2.18,3.16,0.788,2.58,0.0778,1.73,-0.642,-0.773,0.724,0.144,0.122,0.51,0.0053,1.1
ACTCGGAGGACAAAGGTCAAAGCTACGCCAGTGA,6.13,5.86,4.17,5.35,1.64,6.23,8.63,7.42,6.79,8.13,1.44,4.45,-0.163,-0.288,3.24,5.4,0.776,6.35,0.304,5.24
CCGCCTGGGGCAAGGTTACCATAACGCACAGCCA,0.284,0.783,-0.315,0.56,-1.07,1.21,0.654,0.637,-0.339,0.253,-0.567,0.525,-0.637,-1.46,0.471,0.34,-0.119,0.916,-0.239,1.61
CAAACTAAGTCACCGGAAGGTCAAAGTCCGCATG,3.59,3.86,3.92,3.75,1.12,4.07,2.05,2.78,0.812,2.18,2.44,2.88,0.787,1.14,2.8,3.98,1.63,4.43,1.48,3.46
ATATGAAGGTTACATCCGGGTCATTCAGGCTATG,2.82,4.87,1.86,3.51,0.71,3.69,2.35,2.52,1,1.58,2.04,3.33,1.37,1.68,3.27,4.21,2.67,4.2,0.977,3.16
CAGCCTAGCTCAGGGCCAGTATAGGAGGAACGTT,-1.13,-1.14,-0.395,-1.15,-1.28,-1.21,-0.195,-1.24,-1.24,-1.17,-0.913,-0.949,-2.22,-2.03,-1.23,-0.988,-0.337,-1.33,-0.424,-0.591
AGAATGAGGTGATTAAGATCAGGGAATTGCGGTC,-0.0476,-0.338,-0.29,-0.384,-0.427,0.785,0.618,0.415,-0.0538,0.0296,2.96,2.25,0.816,-0.56,-0.484,-0.0501,-0.416,0.0955,-0.457,0.268
CCGACTGGGGCAGGGTTACCATAACGCACAGCCA,0.198,0.487,-0.443,0.866,-0.609,1.41,1.77,1.98,0.254,1.44,1.51,2.47,-0.73,-1.24,0.145,0.395,-0.445,0.895,-0.407,0.803
CATACTGGGCCAAAAAGGTCATTGATGCCGATAA,3.78,4.56,3.26,4.16,0.973,4.63,2.82,3.82,1.24,3.11,3.46,3.71,0.731,0.232,2.9,4.68,3.77,5.06,2.12,3.82
CCTACTGGGCCATCAGGTCATTGCTATCAACGTT,1.55,1.63,1.36,1.64,-0.479,2.83,2.62,3.75,1.26,2.92,4.86,4.95,0.318,-0.34,1.02,1.75,0.209,2.17,-0.0297,2.35
CCCACTGGGCCAAGGTCATTGATCAGTCAAAGCA,3.13,2.95,1.44,2.57,-0.562,3.8,4.07,4.12,1.57,3.3,2.96,4.5,-0.866,-1.7,1.75,3.5,1.12,3.45,-0.0237,3.08
